PLK1 PBD block = blocks phosphopeptide binding to human PLK1 polo-box domain. P53350. Plk1 PBD binding of FITC phosphopeptide, fluorescence polarization. Potency, µM, hits mostly inhibitors. actives 2.8% (n = 360,000); also: series mostly up to about 57 µM; nearly all actives have a fitted effect of over 65% in size
USP1-UAF1 inh = USP1/UAF1 (human) deubiquitinase inhibition | O94782 | recombinant USP1/UAF1, Ub-Rhodamine cleavage fluorescence | Potency, µM (series often up to 57.1 µM), hits mostly inhibitors | actives 0.23% (n = 390,000); also: nearly all actives have a fitted effect of over 60% in size
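In this screen, compounds sit with the deubiquitinase complex (1nM) for 15 min at room temperature before Ub-Rho is added at 150nM final. Fluorescence rise is then followed for 6 reads every 60 seconds.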
PI5P4K alpha inh = PI5P4K alpha (human) kinase inhibition. P48426. PI5P4Kalpha enzyme, ADP-Glo luminescence, 60 min; active compounds read low. max response, %. actives 1.2% (n = 330,000); active = max response of -50% or lower; inconclusive = between -30% and -50%; inactive = -30% or higher; also: value at the top dose of about 77 µM
Target sequence (P48426 whole entry, looked up): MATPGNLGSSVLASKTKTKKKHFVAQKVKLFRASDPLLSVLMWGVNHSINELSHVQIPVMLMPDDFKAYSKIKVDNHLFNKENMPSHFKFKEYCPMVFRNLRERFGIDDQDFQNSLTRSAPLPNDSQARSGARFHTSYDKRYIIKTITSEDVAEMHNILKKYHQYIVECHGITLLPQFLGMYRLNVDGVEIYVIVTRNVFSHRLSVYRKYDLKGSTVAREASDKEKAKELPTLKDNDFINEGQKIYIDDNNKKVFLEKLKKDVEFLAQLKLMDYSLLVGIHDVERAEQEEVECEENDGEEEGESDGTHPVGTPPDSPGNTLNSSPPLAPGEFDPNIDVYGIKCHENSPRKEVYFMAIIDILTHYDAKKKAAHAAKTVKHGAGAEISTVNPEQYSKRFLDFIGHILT
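Quantitative HTS of the MLSMR library against PI5P4Kalpha with substrate. ATP added last at 5 microM final; room temperature, 60 minutes. Remaining ATP depleted, ADP converted and read as luminescence.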
USP2a inh = blocks human ubiquitin-specific protease USP2a | USP2 core, Ub-CHOP2 coupled fluorogenic reporter, 485/531 | Potency, µM (top dose mostly 38.3 µM), most hits filed as inhibitors | actives 0.01% (n = 330,000) | AID 463254
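Cell-free coupled assay: 10nM USP2 core preincubated 30min RT with compound in Tris-HCl pH 8.0/CaCl2/CHAPS buffer, then 25nM Ub-CHOP2 and 25nM reporter substrate; fluorescence (Ex 485/Em 531) read after 60min RT, normalized to NEM inhibition, concentration-response curves fitted.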
WRN helicase inh = blocks human WRN helicase | Q14191 | WRN helicase unwinding, fluorescent forked duplex, kinetic | Potency, µM (doses to about 114 µM), actives largely listed as inhibitors | actives 0.46% (n = 360,000); also: nearly all actives have a fitted effect of over 55% in size
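WRN at 20 nM final was preincubated with compound for 15 min at room temperature; reaction started with 100 nM forked duplex oligonucleotide carrying fluorophore and quencher plus 2 mM ATP (final). Unwinding followed kinetically by red fluorescence (ex 525/em 598 nm).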
Hits are given with their value; i = inactive; ? = inconclusive; nt = no result given; [ ] = dose if it differs, or a comment. Most compounds without a hit are left out; they make up all but 3.3% or so of the library. Unless noted, calls follow the shape of the dose curve; as a rule, active = well fitted curve in the direction sought with a large enough effect; inconclusive = small, poorly fitted or top-dose-only effect, or another doubt; inactive = no such curve, though single readings can be large; an effect the other way counts as inactive or inconclusive.

SMILES	PLK1 PBD block	USP1-UAF1 inh	PI5P4K alpha inh	USP2a inh	WRN helicase inh
COc1ccccc1C(=O)Nc1nnc(SCc2cc(=O)n3ccc(C)cc3n2)s1	nt	i	nt	nt	nt
O=C(Nc1ccccc1)C1C2/C=C\CCCCC21 (stereo not given)	27µM	i	i	i	i
COc1ccc(S(=O)(=O)N(CCc2ccccc2)CC(=O)NCc2ccc(C)cc2)cc1	nt	i	nt	nt	nt
COc1ccc(C(=O)NCc2nnnn2-c2ccc(C)c(C)c2)cc1	nt	i	nt	nt	nt
NC(=O)C1(N2CCCCC2)CCN(C(=O)c2ccc(-n3cnnn3)cc2)CC1	27µM	i	i	i	i
COc1ccc(NC(=O)C2CCCN(S(=O)(=O)c3ccc4[nH]c(=O)ccc4c3)C2)cc1 (stereo not given)	i	i	i	i	i
CC(C)(C)OC(=O)N[C@@H](Cc1ccccc1)c1nnc(SCC(N)=O)o1	i	i	i	i	i
Cc1ccc(C(=O)c2c(N)c(C(=O)Nc3ccccc3Cl)c3ccccn23)cc1	nt	i	nt	nt	nt
CSc1nnc(-c2ccccc2SC)o1	29.9µM	i	i	i	i
COc1ccc(Cl)cc1NC(=O)Cn1ccn(Cc2ccc(C)cc2)c(=O)c1=O	nt	i	nt	nt	nt
COc1ccc(CNC(=O)C(=O)NCC(c2cccs2)S(=O)(=O)c2ccc(C)cc2)cc1 (stereo not given)	nt	i	nt	nt	nt
CCCN1Cc2cccc(C(=O)Nc3cccc(C(=O)OCC)c3)c2C1=O	nt	i	nt	nt	nt
COc1ccc(CCNc2nc(-c3ccc(F)cc3)c(CC(=O)O)s2)cc1OC	8.44µM	i	i	i	?
C#CCOCCOCCOCCNc1nc(N2CCN(C(=O)CCCCCCCCCCNC(=O)[C@H](CCCCN)n3cc(C[C@@H](C)CC)nn3)CC2)nc(N2CCN(C(=O)CCCCCCCCCCNC(=O)[C@H](CCCCN)n3cc(C[C@@H](C)CC)nn3)CC2)n1	i	?	-52	nt	50µM
Cc1cc(NC(=O)CSCC(=O)OCC(=O)Nc2ccc(OC(F)F)cc2)no1	i	i	i	i	i
CCOc1cc(C2CC(=O)Nc3c2c(=O)nc(SCc2cccc(Cl)c2)n3C)ccc1O (stereo not given)	nt	i	nt	nt	nt
Cc1cc(C)cc(N2C(=O)CSC23C(=O)N(CC(=O)NCCc2ccccc2)c2ccccc23)c1 (stereo not given)	nt	i	nt	nt	nt
O=c1[nH][nH]c2c1[C@H](c1ccc(F)cc1)O[C@H](C1CCCCC1)C2	i	nt	i	nt	i
Cc1ccc(C)c(NC(=O)c2nc(S(C)(=O)=O)ncc2N(Cc2ccc(C(C)(C)C)cc2)Cc2ccco2)c1	nt	i	nt	nt	nt
COC(=O)c1ccccc1-c1c2ccc(=N)cc-2oc2cc(N)ccc12	?	i	i	?	4.74µM
O=C(CSc1ncn[nH]1)c1ccco1	29.9µM	i	?	i	i
Cc1ccc(-c2nc(NC(=O)CSc3ncn[nH]3)ns2)cc1	7.52µM	?	?	i	i
CCc1cccc(C)c1NC(=O)C(CC)n1ncn2c(cc3cc(C)ccc32)c1=O (stereo not given)	nt	i	nt	nt	nt
COc1cccc(C=C2SC(=S)NC2=O)c1	i	i	-60	nt	?
CCOC(=O)c1cccc(NC(=O)CCS(=O)(=O)c2ccc3c(c2)CC(=O)N3C)c1	nt	i	nt	nt	nt
SMILES	PLK1 PBD block	USP1-UAF1 inh	PI5P4K alpha inh	USP2a inh	WRN helicase inh
O=C1/C(=C\c2ccccn2)SC(=S)N1c1ccc(S(=O)(=O)Nc2nccs2)cc1	?	i	-71	i	?
CCN(CCCNC(=O)c1cc2cc3cc(C)ccc3nc2s1)c1cccc(C)c1	nt	i	nt	nt	nt
C/C(=N\NC(=O)c1cc(C(C)(C)C)[nH]n1)C12CC3CC(CC(C3)C1)C2	17µM	i	i	i	i
CCOc1ccc2nc(NC(=O)Cc3cccs3)sc2c1	29.9µM	i	i	i	i
O=C1NC(=S)SC1=Cc1ccc2c(c1)OCO2	i	i	-78	nt	i
COc1ccc(-c2nnc(SCC#CCO)o2)cc1OC	?	i	-55.9	i	i
CCNC(=O)CCn1nc(-c2ccc(C)cc2)c2ccccc2c1=O	29.9µM	i	i	i	i
CC1CCc2c(sc3ncnc(SCC(=O)c4ccccc4)c23)C1 (stereo not given)	13µM	i	i	i	i
CC(=O)OCC1=C(C(=O)OC(C)(C)C)N2C(=O)[C@@H](NC(=O)Cc3ccccc3)[C@H]2SC1	17µM	i	-51	nt	i
Cc1cc(C(=O)Cn2ncc(Cl)c(Cl)c2=O)c(C)n1CC(F)(F)F	i	i	-56	i	i
Cc1ccn2c(=O)c(C(=O)NCCc3ccc(S(N)(=O)=O)cc3)c(O)nc2c1	nt	i	nt	nt	nt
O=C(Nc1ccc(NC(=O)c2ccccc2)nc1)c1ccncc1	17µM	i	i	i	i
O=C1C(=O)N(CCN2CCOCC2)C(c2ccccn2)/C1=C(/O)c1ccc(F)cc1 (stereo not given)	11µM	i	?	i	i
COc1ccc(CCNc2oc(/C=C/c3ccc(OC)c(OC)c3)nc2C#N)cc1	nt	i	nt	nt	nt
COc1ccc(N=C2NC(=O)/C(=C/c3ccco3)S2)cc1	i	i	i	i	i
COc1ccc2c3c(cccc13)OC2=O	i	i	i	i	i
O=C1NC(=S)N/C1=C/c1ccc2c(c1)OCO2	i	i	i	i	i
COc1ccc(-c2n[nH]c(=S)n2N)c(OC)c1	8.4µM	i	i	i	i
O=C(CN1C(=O)C2C3C=CC(C4CC34)C2C1=O)Nc1cccc2ncccc12 (stereo not given)	29.9µM	i	i	i	i
CCC(=O)Nc1cc(=O)[nH]c2nc(-c3ccc(Cl)cc3)nn12	21µM	i	i	i	i
Cc1c2cc(O)c(=O)cc-2oc2cc(O)c(O)cc12	2.7µM	?	nt	?	i
COc1ccc2nc(NC(=O)Cc3cccs3)sc2c1	i	i	i	i	i
CCNC(=O)CC1C(=O)N(c2ccc(OC)cc2)C(=O)N1Cc1ccc(OC)cc1 (stereo not given)	30µM	i	nt	i	i
Cc1ccc2nc(Cl)c(CNCc3ccccc3)cc2c1	24µM	i	i	i	i
CCOC(=O)c1c(NC(=O)Cn2nc(C(F)(F)F)cc2C)sc(C)c1C	26.7µM	i	i	i	i
SMILES	PLK1 PBD block	USP1-UAF1 inh	PI5P4K alpha inh	USP2a inh	WRN helicase inh
NS(=O)(=O)c1ccc(CCNC(=O)CCS(=O)(=O)c2ccc(Br)cc2)cc1	?	i	i	i	?
CC(=O)c1c(C)nn(CCC(=O)O)c1C	15µM	i	?	i	i
CCOc1cccc2c1OC1(C)CC2NC(=O)N1c1ccc(OC)cc1 (stereo not given)	13.4µM	i	i	i	i
Cn1c(Oc2ccccc2)nc2c1c(=O)n(Cc1ccc(Cl)cc1Cl)c(=O)n2C	nt	i	nt	nt	nt
COc1ccc(C2CC(c3cccs3)=NN2C(=S)Nc2ccccc2)cc1OC (stereo not given)	i	i	i	i	i
CN(C)c1ccc(/C=N/n2cnn(Cc3ccccc3Cl)c2=S)cc1	?	i	i	i	i
Cc1nn(CC(O)COc2ccc3c(c2)CCC3)c(C)c1C (stereo not given)	3.4µM	i	i	i	i
C#CCOCCOCCOCCNc1nc(N2CCOCC2)nc(N2CCN(C(=O)[C@H](CCCN=C(N)N)n3cc(C(N)[C@@H](C)CC)nn3)CC2)n1 (stereo not given in full)	i	i	i	i	i
